target: RUNX1 (UniProt Q01196); assay: RUNX1 binding intensity (PBM fluorescence), RUNX1 alone (arbitrary fluorescence units); higher = stronger binding; details: RUNX1 concentration 2 nM; ETS1 concentration 0 nM
Method: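 Cooperative gcPBM on 36-bp genomic probes with neighbouring ETS1 and RUNX1 sites. Recombinant human RUNX1 (2 nM) was incubated alone or with ETS1 (25 nM) and detected with anti-RUNX1 antibody plus Alexa488 secondary. Values are medians over 4 replicate spots; the RUNX1+ETS1 data were normalised to the RUNX1-only data. The probes sit in constant array flanks that are not printed.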
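Also: Full-length recombinant human RUNX1 bound to double-stranded 36-bp genomic probes on a high-density microarray, scored as Alexa488 fluorescence per spot via anti-RUNX1 antibody, median of four replicate spots.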

Sequence of RUNX1 (Q01196 whole entry): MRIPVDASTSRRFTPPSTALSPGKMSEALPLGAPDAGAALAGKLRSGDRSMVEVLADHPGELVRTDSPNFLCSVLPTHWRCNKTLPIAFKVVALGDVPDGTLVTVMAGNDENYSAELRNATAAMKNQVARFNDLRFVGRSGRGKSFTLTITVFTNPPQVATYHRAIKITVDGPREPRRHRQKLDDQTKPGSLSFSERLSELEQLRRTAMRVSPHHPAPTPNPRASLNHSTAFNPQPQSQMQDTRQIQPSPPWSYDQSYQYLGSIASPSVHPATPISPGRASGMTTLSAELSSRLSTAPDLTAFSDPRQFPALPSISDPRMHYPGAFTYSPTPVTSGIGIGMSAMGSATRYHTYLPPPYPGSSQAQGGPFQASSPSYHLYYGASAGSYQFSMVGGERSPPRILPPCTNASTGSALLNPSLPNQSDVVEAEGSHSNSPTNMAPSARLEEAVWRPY

Row | Sequence | RUNX1 binding intensity
1 | GTCCCCGACTTCCGCTCTCGGTTGGTGGTTGGCTTT | 894
2 | TGGGCAGGAAGTGGTATCTGATTGTGGTTTTGATTT | 1360
3 | GGCTTTCCGTTCAAGGATCTTTTTGCGGTCTTTGTC | 1610
4 | GCCGGGCACCCCGGAAGACCGCTGGGAACCGGCTTT | 656
5 | GGCTGGCCTAGGAACTTCCGCCACAAGTCCCGCCCC | 822
6 | CCCTCTCTTCTTCCTCCCCCACCACAAAAGTCACAG | 2440
7 | TCTGCCGCCAGCCCATCCGCGACCGCATCCAGATCT | 1250
8 | AGTGGCTACCACTTCCTTCTCTTACCACAGTTCCTT | 1550
9 | CCCGGAGGACGTCCGGCCTCTGTGAGCCGCAACCTT | 838
10 | GATGGTGTCTTTTGGGGATGTGGGTTTGGGGGATGG | 835
11 | ACCTCATCCTGCTGTTCTTGTGTGTGGTTGAGCAGT | 944
12 | GATGCTTGTTCAGGATGCGGTTTCTTGCAGCAAGTT | 3420
13 | TGCTGCAGCGGCGCTTCCTGGTGGTCAGGGCGCCAT | 707
14 | TTTCTGACTTCCTGTGTGCTTCAGAAACCTCAATGA | 830
15 | GGACCGGAAGTTAAGGCGTTCGCGGCGTGTGGTAAG | 626
16 | CCTTTACGTTTTCCTGTTGCGGGTTCTATCGCTCTG | 1600
17 | GCCGGTGAGGGCGGAAGTGGTAAGACTGACGTGTCC | 709
18 | GCCTGTGGAGTTGCAGGATGTGGTTGGCGAAAAGAA | 905
19 | GAGAGAGGCAGGAAGTGTTGTGGTTATTGTTTGAGC | 1240
20 | GTTCATCCAGGAAACCCCAACCCAGTGCCGCAGTAT | 895

Row | Sequence | RUNX1 binding intensity
21 | TGAGAAAGCTATTTCCGCCCACAAAGAGGCAAGTCT | 763
22 | GTTTCATGTTAAGTAGGATGTGGTCAGTTAGCTTCG | 1120
23 | GACACGTCTTTGGAAGGATGTGGTTGCCGTGGGTTT | 786
24 | TTAAGGAGCTTCCGGGGCCGCGGGTAGAGGCGGGTG | 676
25 | ATACCGGCGCATCCGGATTTTGAAGCCGCAGTGGAC | 673
26 | CACCAGGACGCAACAGGAAACCACAAAGGCCTGAGA | 2660
27 | AGAAACATCCTGCCCAGCCACCTGACCACAAGGCAC | 1280
28 | TTCAACAGGATATTGCTTTGTTACCACAGGCCCTTT | 946
29 | GCCCGGAAGCGCGACGCTGGAGCTGCGGGGTTACCA | 662
30 | AAAGTTGTATAGTGAGGATGTGGTCAAGAACTCACC | 1010
31 | TAAATGTTTCCTAAAAGCTCTTTCATAAACCACAGT | 970
32 | CGGGAGGGGCAGGAAGCGGACTGCGGTGGGGAAGGG | 939
33 | CCCACTTCCTGTCTGCTTCCCTCCACCGCTCAGACC | 1890
34 | GAGTTCTAGACTACAGGATGTGGTTAGAAGAAAAGA | 837
35 | ATGCCTGTAGGAGGATGTGGTTTCTACACAACTCTG | 926
36 | TCATTCTCTGATAAAGGAAGTGGTTACAGCACAATT | 822
37 | GTCTTTCACTCCACTTCCGCCCCCACAAAACATACA | 6600
38 | AGCGGCTGCACAGGAAGTTGGTTTTCACAAAGGCAA | 658
39 | GCCCCAGCCCCCGGATGTGGTGACAGAATCGATACT | 811
40 | AGCTAGGACAGGATGTGAAAACCACACTGACAAAGT | 919
